PubChem BioAssay (NCI)
“And” between values parts separate entries of the source, which are not always exact repeats. Equal entries are not always repeated. This is part of a sample that, as a whole, favours compounds with a hit. Of some 83,000 tested, about 20% had one in any assay.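 Each cell line was grown in a 96-well plate and treated with one concentration of compound for 48 hours. Values below 10 were considered active.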 Values without a mark were called inactive. The source made the active and inactive calls.

tested on: M14 melanoma; assay: NCI-60 one-dose screen, 48 h (100 = growth as untreated, 0 = no growth, -100 = all killed); details: 10 µM unless noted

SMILES | growth
ON=C1CCCCCCCC1 | 102% and 101%
CCOC(=O)N(O)c1ccc(/C=C/c2ccccc2)cc1 | 66.7% and 58.8%
O=S(=O)(O)c1ccc(N=Nc2ccc(N=Nc3cccc4ccccc34)c(S(=O)(=O)O)c2)cc1 | 99.5%
COc1ccc(-c2nn3c(-c4cc(F)c(Cl)cc4Cl)nnc3s2)cc1 | 15.5%
CCc1c2c(nc3ccc(OCc4ccc(B5OC(C)(C)C(C)(C)O5)cc4)cc13)-c1cc3c(c(=O)n1C2)COC(=O)[C@]3(O)CC | 2.91% (active)
O=C(O)c1ccccc1Cc1ccc(F)c2ccccc12 | 129% and 102%
CCCCC1COc2cccc3c2N1C=C/C3=C\C(=O)N(C)c1cccc(Cl)c1 (stereo not drawn) | 102%
COc1ccc(/C=C2\COc3ccc(O)c(O)c3C2=O)c(OC)c1OC | 38.4%
CC12OC(CC(O)C1O)n1c3ccccc3c3c4c(c5c6ccccc6n2c5c31)C(=O)N(CCN1CCOCC1)C4=O (stereo not drawn) | -3.54% (active)
COc1ccc(/C=N/C2=C(C#N)C(c3ccccc3)c3c(ccc4ccccc34)O2)cc1 (stereo not drawn) | 11.8%
COc1ccc(-c2cc3cnc4ccccc4c3oc2=O)cc1 | 106%
O=C(/C=C/c1ccc(F)cc1)Nc1ncc(Cc2ccc(F)cc2)s1 | 19.9%
COc1cc(/C=C2\CCC/C(=C\c3cc(CN4CCCC4)c(O)c(OC)c3)C2=O)cc(CN2CCCC2)c1O | 19.6%
